Data published in the OligoGym collection.

Biological target: FAM163B
Experiment: pooled miR-30 sensor sort-seq; sequence = guide strand
Settings: shRNA
Also: reference of the scale not given here.

| Sequence | sensor-assay potency score (higher = more potent) |
| --- | --- |
| TTGCGGTTGGAGTGCAGCGGGG | -1.47 |
| TTCTGGCTGAAGGAGGTGGAGG | -1.34 |
| TCGCAGTGGGAGCAGCTGCGGC | -1.52 |
| TCTTGCAGCAGTAGTACTGGAG | -0.35 |
| TTGTAGAGCACGCGCTCCCCGC | -1.32 |
| TCCTGCAGGAAGAAGGTGGGGG | -0.682 |
| TCCTCCGACTCGTCCTTCTTGC | -1.53 |
| TTCTTGCAGCAGTAGTACTGGA | -0.857 |
| TTGGTCAGCACCAGGTTGCGGT | -0.802 |
| TAGAGCACGCGCTCCCCGCCGT | -0.76 |
| TCCGACTCGTCCTTCTTGCAGC | -1.44 |
| TAGCACAGAACAGCGATGATGC | -0.556 |

Biological target: FAM164C
Experiment: as above
Settings: shRNA

| Sequence | sensor-assay potency score (higher = more potent) |
| --- | --- |
| TAGAGGTGGAAGACAGTTCTTG | -0.364 |
| TTATCCAGAATCAACTCTTTGT | -0.353 |
| TAGCTCTGCAGGCAGATCTGGG | -1.11 |
| TTTGTTGCTCAAAAGCTGCTTC | 0.134 |
| TTGATGGTCTTACACTTGGGAA | -1.53 |
| ATCACTTTCTGGATCTTGCTGG | 0.553 |
| TAATTTTCTGTAGCTCTCCGTT | -0.559 |
| TTTCTTTCTGCTTTGCATCAAA | -1.22 |
| TTCTTGATGGTCTTACACTTGG | -0.537 |
| TAGTCTTCGGATCTGCACCCAC | -0.402 |
| TTTACTGCTGAAGAGAAGCAGA | -0.62 |

Biological target: FAM174A
Experiment: as above
Settings: shRNA

| Sequence | sensor-assay potency score (higher = more potent) |
| --- | --- |
| TTCTAAAGGTGTCAATTCCATA | -1.28 |
| TGATCGTCCGTCTCAAGCCCGG | -1.42 |
| TATCTCCTAGTCTTTCGGTTTC | -1.02 |
| TGTTAGTGTCCAAAACTCCATA | -0.864 |
| TAGTCTTTCGGTTTCTTCTTCT | 0.156 |
| TTGGCATCAAACAACGTGTTGT | -0.0509 |
| ATATCTCCTAGTCTTTCGGTTT | -1.26 |
| TTCTTCTTCTCATCCTGACCGT | -0.117 |
| TAGTTCAGGCAGCAACAGCAGG | -1.17 |
| ATTTTCTATGTTAGTGTCCAAA | -1.74 |
| AAGTACACCAGCACCGCGCCGC | -0.391 |
| TCTTCTTCTCATCCTGACCGTC | -0.459 |
